Hit rate of the full screen: of about 1,500 compounds, about 430 (29%) were called active. No rule for the calls is given here. A selection follows. Entries that show only a call come without a potency. Potency and affinity values are given separately.
experiment: insulin secretion activators without glucose, dose response, counter-screen for glucose-dependent insulin secretion activators, cell-based, INS-1E, Gaussia luciferase, luminescence, cherry-pick (AID 977606); details: INS-1E Gaussia luciferase insulin secretion, no glucose, 100% = twice neutral-control luminescence; series mostly up to 35 µM

| Structure (SMILES) | outcome |
| --- | --- |
| O=C(Nc1ccc(S(=O)(=O)N2CCOCC2)cc1)c1ccc(=O)[nH]c1 | inactive |
| O=C(NCc1ccc(Cl)cc1)c1cc(=O)[nH]c2ccc(S(=O)(=O)N3CCOCC3)cc12 | inactive |
| COc1ccc2[nH]c3c(NCCCN4CCCC4=O)ncnc3c2c1 | inactive |
| O=c1c(Cc2ccc(Cl)cc2Cl)c(O)ccn1CC(F)(F)F | inactive |
| CCNc1nc(NCC)nc(Nn2cnnc2)n1 | inactive |
| CS(=O)(=O)N1CCCCC1c1cc(C(=O)Nc2cccc3c2CCCC3)no1 (centres undefined) | inactive |
| CCOC(=O)c1nc(SC)n(C)c1C(=O)OCC | inactive |
| COc1ccc2c(c1)C(C)(Cc1ccc(C(=O)c3ccccc3)cc1)C(=O)N2 (centres undefined) | inactive |
| O=C(O)c1ccc(/C=N/n2c(C3CCCCC3)n[nH]c2=S)cc1 | inactive |
| Cc1ccc(/C=N/n2c(-c3cccnc3)n[nH]c2=S)s1 | inactive |
| C[C@H]1[C@@H](c2ccccc2)Oc2c(Cl)cccc2S(=O)(=O)N1C | inactive |
| O=C(COc1ccccc1)N(Cc1cccc(F)c1)C1CCS(=O)(=O)C1 (centres undefined) | inactive |
| Cc1cccc(NCc2ccccc2)c1 | inactive |
| Cc1ccc(NCc2cccc(B(O)O)c2)cc1 | inactive |
| Cc1cc(C)cc(Cn2c3ccc(NC(=S)NCc4ccccc4F)cc3c(=O)n2C)c1 | inactive |
| CC(C)Oc1ccc(C(=O)CCN2CCOCC2)cc1 | inactive |
| O=C(CCN1CCOCC1)c1ccc(N2CCCCC2)cc1 | inactive |
| O=C(c1ccc2c(c1)OCO2)N1CCc2ccccc2C1 | inactive |
| CC(=O)NC1C(=O)N(CCN2CCOCC2)c2ccc(Br)cc21 (centres undefined) | inactive |
| CCCn1c2ccccc2c2cn[nH]c(=O)c21 | inactive |
| CC1CCC(NCCNC(=O)c2ccco2)CC1 (centres undefined) | inactive |
| Cc1ccc(S(=O)(=O)Nc2nc(C)cc(NN)n2)cc1 | inactive |
| FC(F)(F)c1cc(-c2ccccc2)nc(-n2cc(Cl)cn2)n1 | inactive |

| Structure (SMILES) | outcome |
| --- | --- |
| Cn1c(=O)c2[nH]c(SCc3ccccn3)nc2n(C)c1=S | inactive |
| O=C(NCCN1CCN(C(=O)c2ccccc2Cl)CC1)C(=O)NCc1ccccc1 | inactive |
| CC(=O)Nc1nc(NCc2ccccc2Cl)n(-c2ccccc2)n1 | inactive |
| CC(C)Nc1nc(Nc2ccc(C(N)=O)cc2)c2sccc2n1 | inactive |
| CCSc1nnc2ccc(-c3cccs3)nn12 | inactive |
| O=C(CCS(=O)(=O)c1ccc(Cl)cc1)Nc1ccc(N2CCOCC2)cc1 | inactive |
| COc1ccc(/C=C/c2nc(C#N)c(NCCN(C)C)o2)cc1OC | inactive |
| CCCCNC(=O)C1(C)CCN1C(=O)c1cc2ccccc2s1 (centres undefined) | inactive |
| CCOC(=O)C1(C)CCCCN1C(=O)c1cccc(Cl)c1 (centres undefined) | inactive |
| CCc1nc(N)nc2c1C(=O)CC(C)(C)C2 | inactive |
| COc1ccc(CCN2C(=O)CC(Cc3ccccc3)C2=O)cc1OC (centres undefined) | inactive |
| CNc1ccc(-c2ccccc2OC)cn1 | inactive |
| CCOC(=O)c1c(S(=O)(=O)NCCc2ccc(OC)c(OC)c2)c(C)n(C)c1C | inactive |
| COc1ccc(-c2nc3cccc(C)n3c2NCc2ccco2)cc1OC | inactive |
| COc1ccc(CCNC(=O)CCn2c(=O)c3ccccc3n(CC(=O)NCC3CCCO3)c2=O)cc1OC (centres undefined) | inactive |
| COc1ccc(-c2noc(CCC(=O)Nc3cccnc3)n2)cc1OC | inactive |
| Cc1cc(NS(=O)(=O)c2ccc(NC(=O)C(C)Oc3ccccc3Cl)cc2)no1 (centres undefined) | inactive |
| CC1(C)CC(=O)C(C=NC2CC(C)(C)NC(C)(C)C2)=C(O)C1 | inactive |
| COCCNc1nc(NC(C)C)nc2ccsc12 | inactive |
| CCn1nnnc1NCc1ccc(OCc2c(F)cccc2Cl)c(OC)c1 | inactive |
| COCCN1Cc2cccc(C(=O)NCc3ccccc3OC)c2C1=O | inactive |
| COc1ccc2ccc(=O)oc2c1CC=C(C)C | inactive |
| COc1cc2ccc(C(C)=O)cc2cc1OC | inactive |

| Structure (SMILES) | outcome |
| --- | --- |
| Cc1ccc(NC(=O)CN(C(=O)N2CCN(C)CC2)S(=O)(=O)c2ccc(C)cc2)cc1 | inactive |
| FC(F)(F)c1cc(CCN2CCNC[C@@H]2Cc2ccccc2)cc(C(F)(F)F)c1 | inactive |
| NC(=O)C1CCN(C(=O)CCNS(=O)(=O)c2ccccc2F)CC1 | inactive |
| COc1ccccc1C(OC(=O)c1cccs1)C(=O)NCC1CCCO1 (centres undefined) | inactive |
| CC(=O)Nc1cccc(-n2c(=O)n(Cc3ccccc3)c(=O)c3[nH]cnc32)c1 | inactive |
| O=C(c1cccs1)N(Cc1cccc(F)c1)C1CCS(=O)(=O)C1 (centres undefined) | inactive |
| C/C(=N/Oc1nc(C)cc(C)n1)c1ccc(F)cc1 | inactive |
| C=CCn1c(O)c(N=NC(=O)CNC(=O)c2ccco2)c2ccccc21 | inactive |
| CC(C)COC(=O)N1C[C@H](O)C[C@H]1C(=O)Nc1ccc(Cl)cc1 | inactive |
| COc1ccc(CNC(=O)c2cnn3c(C(F)F)cc(C)nc23)cc1 | inactive |
| Cn1cc(C(=O)NCC(=O)Nc2ccccc2Br)cn1 | inactive |
| COc1ccccc1-c1cnc2c(Nc3cccc(OC(F)(F)C(F)F)c3)nccn12 | inactive |
| O=C1CC(NS(=O)(=O)c2cccs2)CN1c1cccc(F)c1 (centres undefined) | inactive |
| CC1(C)Cc2c(cnn2-c2ccccc2)C(NC(=O)CCN2CCCC2=O)C1 (centres undefined) | inactive |
| COc1ccc(C2CC(c3ccc(OC)c(OC)c3)=NN2C(=O)c2ccccc2)cc1 (centres undefined) | inactive |
| COc1ccc(-c2cc(C(F)(F)F)n3nc(C(=O)O)cc3n2)cc1OC | inactive |
| Cc1ccccc1Cc1c(C)nc2c(C(=O)NCc3ccco3)cnn2c1C | inactive |
| Cn1nnnc1Sc1ncnc2scc(-c3ccc(F)cc3)c12 | inactive |
| CCOc1nc(CC(C)C)c2c(c1C#N)CC(C)(C)OC2 | inactive |
| CCOc1ncccc1C(=O)Nc1ccccc1F | inactive |
| CCOc1nc(Nc2ccccc2F)nc(OCC)n1 | inactive |
| Cc1cccc(C(=O)NC(=S)NNC(=O)COc2c(C)cccc2C)c1 | inactive |
| CC(=O)c1cccc(NC(=O)CCC(=O)Oc2ccc(C)cc2)c1 | inactive |

| Structure (SMILES) | outcome |
| --- | --- |
| COc1ccc(NC(=O)C2(c3ccc(NC(=O)c4ccc(OC)cc4)cc3)CCCC2)cc1 | inactive |
| COc1ccc(C(=O)Nc2ccccc2C(=O)Nc2ccncc2)cc1 | inactive |
| CCOc1ncccc1C(=O)Nc1cccc(S(=O)(=O)NC2=NCCC2)c1 | inactive |
| C/C(Cl)=C\Cn1c(N2CCCC2)nc2c1c(=O)[nH]c(=O)n2C | inactive |
| CCCCn1c(N2CCCC2)nc2c1c(=O)[nH]c(=O)n2C | inactive |
| COc1cc2c(cc1OC)-c1cc(N3CCc4ccccc43)nc(=O)n1CC2 | inactive |
| Cc1nc2c(c(N3CCOCC3)n1)OCC(=O)N2 | inactive |
| CCC(C)c1ccccc1OCCn1ccnc1 (centres undefined) | inactive |
| COc1ccc(OCCCCN(C)Cc2ccccc2)cc1 | inactive |
| Cc1noc(C)c1S(=O)(=O)NC(=O)C1(C)CCN1C(=O)C1(c2ccc(Cl)cc2)CCC1 (centres undefined) | inactive |
| CC1(C(=O)NS(=O)(=O)c2ccc(C#N)cc2)CCN1C(=O)C1(c2ccccc2)CCCC1 (centres undefined) | inactive |
| CC1(C(=O)NS(=O)(=O)c2ccc(Cl)s2)CCN1C(=O)C1(c2ccc(Cl)cc2)CCC1 (centres undefined) | inactive |
| CC1(C(=O)N2CCCCC2)CCN1C(=O)C1(c2ccccc2)CC1 (centres undefined) | inactive |
| COC(=O)COc1ccc(C)cc1-n1nc2ccccc2n1 | inactive |
| O=c1[nH]c(CN2CCN(c3ccc(O)cc3)CC2)nc2scc(-c3ccc(Cl)cc3)c12 | inactive |
| O=C(NCc1ccccc1)c1cccnc1Sc1ccccc1 | inactive |
| CCC(O)c1nc2ccccc2n1CCc1ccccc1 (centres undefined) | inactive |
| CC1(C)Cc2c(c(-c3ccco3)nc3n[nH]c(N)c23)CO1 | inactive |
| COc1ccc(CCNC(=O)CN2c3cccc4cccc(c34)S2(=O)=O)cc1OC | inactive |
| Fc1cccc(-c2nnn3c2nc(Cl)c2ccccc23)c1 | inactive |
| CC(=O)c1c(C)oc2ccc(NS(=O)(=O)c3ccc(F)cc3C)cc12 | inactive |
| CCOC(=O)Cc1nn(Cc2ccccc2)c(=O)c2ccccc12 | inactive |
| O=S(=O)(Nc1ccc(-c2ccc3nncn3n2)cc1)c1ccccc1Cl | inactive |

| Structure (SMILES) | outcome |
| --- | --- |
| Cc1nc(N)c(C#N)c(-c2cccnc2)c1C | inactive |
| N#Cc1c(-c2ccncc2)cc(-c2ccc(F)cc2)nc1N | inactive |
| COc1ccc(Cn2c(=O)c3[nH]cnc3n(-c3ccccc3C)c2=O)cc1 | inactive |
| CC(=O)c1ccc2c(c1)N(Cc1ccccc1)C(=O)C(C)S2 (centres undefined) | inactive |
| Cc1ccc(OCC(=O)NNC(=O)CCC(=O)Nc2ccc(C)cc2C)cc1 | inactive |
| Cc1ccccc1NC(=O)c1ccc(OCc2c(C)noc2C)cc1 | inactive |
| COc1ccc(CO/N=C/c2c(C)[nH]c(=O)[nH]c2=O)cc1 | inactive |
| CCc1nc2c(nnn2Cc2ccc(F)cc2)c(=O)[nH]1 | inactive |
| S=c1[nH]nc(-c2ccccc2)n1/N=C/c1c[nH]c2ccccc12 | inactive |
| Cc1ccccc1-c1n[nH]c(=S)n1/N=C/c1c(C)nn(-c2ccccc2)c1C | inactive |
| CCOC(=O)c1oc2cc(O)cc(C)c2c1C | inactive |
| C=CCNc1sc(C(=O)C2CC2)c(N)c1C#N | inactive |
| Cc1cccc(N2CCN(C(=O)c3cccn4c(=O)c5c(C)c(C)sc5nc34)CC2)c1C | inactive |
| Cc1ccc(F)cc1NC(=O)c1sc2ncn(CC(=O)N3CCN(c4ccccn4)CC3)c(=O)c2c1C | inactive |
| O=C(CCc1ccccc1)NNC(=O)COc1ccccc1Cl | inactive |
| COc1ccc(/C=N/Nc2ncnc3c2[nH]c2ccccc23)c(OC)c1OC | inactive |
| Cn1c(N)c(C(c2ccccc2)c2c(N)n(C)c(=O)n(C)c2=O)c(=O)n(C)c1=O | inactive |
| O=c1cc(Cl)[nH]c(=O)n1Cc1ccccc1 | inactive |
| O=c1cc(-c2ccncc2)oc2c1ccc1ccccc12 | inactive |
| CC(C)Cn1c(Cc2ccccc2)n[nH]c1=S | inactive |
| O=C(O)Cc1ccc(NS(=O)(=O)c2ccc3c(c2)OCCO3)cc1 | inactive |
| COc1ccc(S(=O)(=O)N(C)CC(=O)Nc2ccc3c(c2)OCCO3)cc1OC | inactive |

From PubChem BioAssay AID977606 (Broad Institute, 2014)
